The values that follow come from ChEMBL document CHEMBL1157539, “Thousands of chemical starting points for antimalarial lead identification” (Nature, 2010).

Assay type in all cases: functional
Test [1] deals with Plasmodium falciparum. Nature of the test: GSK_TCMDC: Inhibition of Plasmodium falciparum 3D7 in whole red blood cells, using parasite LDH activity as an index of growth. Test compounds present at 2uM.
Test [2] relates to Plasmodium falciparum. Nature of the test: GSK_TCMDC: Inhibition of Plasmodium falciparum Dd2 in whole red blood cells, using parasite LDH activity as an index of growth. Test compounds present at 2uM.
The test system of another test is HepG2. Nature of the test: GSK_TCMDC: Percent inhibition of human HepG2 cell line. Test compounds present at 10uM.

As for `Nc1ncc(-c2ccccc2)cc1/C=C/c1cccnc1`, the figures for the Inhibition with Plasmodium falciparum [1], in the test on Plasmodium falciparum [2] and in the test on HepG2 were 91%, 9% and 33%, respectively.
`CC(C)(C)SCC(O)Cn1c2ccc(Br)cc2c2cc(Br)ccc21` (configuration not stated): the Inhibition in the test on Plasmodium falciparum [1] is on record as 87%; in the test with Plasmodium falciparum [2], 79%; in the test on HepG2 it was 4%.
On the same counts, the results for `CC(C)C[C@@H](/C=N/N1CCNC1=O)NC(=O)[C@H](CC(C)C)NC(=O)c1ccc(OCCN2CCOCC2)cc1` are 97%, 89% and 21%.
Regarding `CCN(CC)CCN(Cc1ccc(-c2ccc(C(F)(F)F)cc2)cc1)C(=O)Cn1c(CCc2cccc(F)c2F)nc(=O)c2ccc(C)cc21.O=C(O)C(O)C(O)C(=O)O`, the values for the Inhibition in the test on Plasmodium falciparum [1], in the test with Plasmodium falciparum [2] and in the test on HepG2 were 99%, 58% and 39%, respectively.
On the same counts, the results for `Cc1nc(C)c(-c2ccc(C(=O)c3ccc(Cl)cc3)cc2)c(O)c1Br` are 97%, 95% and 10%.
As for `O=C(O)C(=O)O.Oc1c(CN2CCC(Cc3ccccc3)CC2)cc(Cl)c2cccnc12`, the figures for the Inhibition in the test on Plasmodium falciparum [1], with Plasmodium falciparum [2] and with HepG2 were 96%, 94% and 49%, respectively.
Consider `CCOc1ccc(NC(=O)c2ccc(CN3CCCN(Cc4cccc(O)c4)CC3)cc2)cc1.O=C(O)C(F)(F)F`, for which the Inhibition is recorded as 85% with Plasmodium falciparum [1], 9% with Plasmodium falciparum [2] and 44% in the test on HepG2.
The corresponding values for `COc1ccc2nccc([C@@H](O)CN3CCC(NC(=O)C(=Cc4ccc(C#N)cc4)c4ccc(-c5ccccc5)cc4)CC3)c2c1` are 100%, 84% and 5%.
As for `COc1cc(C(=O)N2N=C(c3c(-c4ccccc4)c4cc(Br)ccc4[nH]c3=O)CC2c2cccc([N+](=O)[O-])c2)cc(OC)c1OC` (configuration not stated), the Inhibition with Plasmodium falciparum [1] is on record as 93%; with Plasmodium falciparum [2], 95%; with HepG2 it was 1%.
The corresponding values for `CNC(=O)c1cnc(Nc2ccc(N3CCN(C)CC3)cc2)nc1Nc1cccc(OC)c1.O=C(O)C(F)(F)F` are 100%, 100% and 19%.
The corresponding values for `N#Cc1ccc(N(CCOC(=O)c2ccccc2)Cc2ccccc2C(F)(F)F)cc1C(F)(F)F` are 92%, 67% and 6%.
On the same counts, the results for `C[C@H](NC(=O)c1c(OC2CN(C(c3ccccc3)c3ccccc3)C2)c(-c2ccccc2)nc2ccccc12)C1CCCCC1` are 92%, 74% and 0%.
Take `Cc1cc(=O)c2cc(Oc3cccc(OC(F)(F)F)c3)ccc2[nH]1`: the Inhibition in the test with Plasmodium falciparum [1] was 90%; in the test on Plasmodium falciparum [2], 80%; in the test on HepG2, 9%.
On to `O=C(Nc1ccc(O)c(-c2nc3ccccc3[nH]2)c1)c1ccc([N+](=O)[O-])cc1`, for which the Inhibition is 97% in the test with Plasmodium falciparum [1], 45% with Plasmodium falciparum [2] and 0% in the test on HepG2.
With `CCc1c(CCNCCCCCCNCCc2ccccc2)ccc(OC)c1OC.Cl`, the Inhibition in the test with Plasmodium falciparum [1] was 100%; with Plasmodium falciparum [2] it was 3%; with HepG2 it was 33%.
On to `Cc1cc(-c2ccnc(Nc3cccc(C#N)c3)n2)cc(C)c1O`, for which the Inhibition in the test with Plasmodium falciparum [1] came to 88%; with Plasmodium falciparum [2] it was 54%; in the test with HepG2, 50%.
On the same counts, the results for `CC(C)(C)C1CC(=O)CC2C(=O)N(C3CCCCC3)C(=O)C21` (configuration not stated) are 97%, 27% and 0%.
The corresponding values for `Cc1cc(Nc2ccncc2)n2nc(C)c(-c3ccccc3Cl)c2n1` are 99%, 93% and 2%.
Turning to `Cc1ccc(/C=C/C(=O)NCCCCCN2CCC(c3c[nH]c4ccccc34)CC2)cc1`, the Inhibition in the test with Plasmodium falciparum [1] is reported as 86%; in the test on Plasmodium falciparum [2] it was 7%; with HepG2, 36%.

For orientation: Inhibition means the share of the control response that was lost under treatment.
